Laboratory results reported in PubChem BioAssay.
Calls of active or inactive are those of the source. Rule as the data show it: active = fold change permeability below about 0.7 or above about 1.3; inactive = in between.

test: modulators of brain endothelial barrier permeability, primary screen, cell-based, FITC-avidin fluorescence, HTS (AID 1963498); conditions: actives lie on both sides; also: test concentration not given here

Fold change permeability, active:
O=C1NC(=O)c2c1c(-c1ccccc1)cc1[nH]c3ccc(O)cc3c21 0.7
COc1cc(O)cc(CCc2ccc(OC)c(O)c2)c1 1.9
COc1ccc(-c2cc3ncc(C)n3c(Nc3ncccc3C(N)=O)n2)cc1OC 1.6
Cn1c(=O)c2[nH]c(C3CCCC3)nc2n(C)c1=O 1.3
CCCc1c(OCCCOc2ccc(OCC(=O)O)cc2)ccc(C(C)=O)c1O 1.3
CNc1cc(NS(=O)(=O)c2ccc(N)cc2)nc(NC)n1 0.7
Oc1ccc2ccccc2c1SSc1c(O)ccc2ccccc12 1.6
CC1=C(/C=C/C(C)=C/C=C/C(C)=C\C(=O)O)C(C)(C)CCC1 1.4
COc1ccccc1OCCNCC(O)COc1cccc2[nH]c3ccccc3c12 (centres undefined) 1.7
N=S(=O)(O)Cc1noc2ccccc12 1.9
COCC(=O)O[C@]1(CCN(C)CCCc2nc3ccccc3[nH]2)CCc2cc(F)ccc2[C@@H]1C(C)C 1.5
CC(C)(C)c1ccc(C(=O)CCCN2CCC(OC(c3ccccc3)c3ccccc3)CC2)cc1 1.6
C#CCN(C)Cc1ccccc1 0.6
O=C1c2cccc3c2[C@H](CCC3)CN1[C@@H]1CN2CCC1CC2 1.3
Cn1cnc2c1c(=O)[nH]c(=O)n2C 1.3
Cc1cc(C)cc(NC(=O)CN(c2cc([N+](=O)[O-])ccc2C)S(C)(=O)=O)c1 1.5
Nc1ccc2c3c(cccc13)C(=O)NC2=O 2.8
Oc1cc2c(c(Cl)c1O)CCNCC2c1ccccc1 (centres undefined) 1.6
CCN1CCC[C@H]1CNC(=O)c1cc(S(N)(=O)=O)ccc1OC 0.7
CC#CCOC(=O)c1c(C)nc2sc3c(c2c1N)CCC(O)C3 (centres undefined) 1.9
Nc1c(S(=O)(=O)O)cc(Nc2ccc(Nc3nc(Cl)nc(Nc4cccc(S(=O)(=O)O)c4)n3)c(S(=O)(=O)O)c2)c2c1C(=O)c1ccccc1C2=O 0.7
CC[N+](CC)(CC)CC(=O)Nc1c(C)cccc1C 1.5
C[C@@H](O[C@H]1OCCN(Cc2nn(P(=O)(O)O)c(=O)[nH]2)[C@H]1c1ccc(F)cc1)c1cc(C(F)(F)F)cc(C(F)(F)F)c1 1.4

Fold change permeability, inactive:
O=C1NC(=O)/C(=C/c2ccc(-c3ccc(F)cc3O)o2)S1 1
CC(C)(Sc1ccc(CCN(CCCCC2CCCCC2)C(=O)NC2CCCCC2)cc1)C(=O)O 1
NC12CC3CC(CC(C3)C1)C2 0.9
CCCCS(=N)(=O)CCC(N)C(=O)O (centres undefined) 1.1
CC(=O)Oc1ccccc1C(=O)O 1
C[N+](C)(C)CCOP(=O)(O)OP(=O)([O-])OC[C@H]1O[C@@H](n2ccc(N)nc2=O)C(O)[C@H]1O (some centres undefined) 1.1
CC(=O)O[C@H]1C[C@@H]2CC[C@@H]3[C@H](CC[C@@]4(C)[C@H]3C[C@H]([N+]3(C)CCCCC3)[C@@H]4OC(C)=O)[C@@]2(C)C[C@@H]1[N+]1(C)CCCCC1 1
O=C1Nc2ccc(Cl)cc2[C@@](C#CC2CC2)(C(F)(F)F)O1 1.2
O=C(O)C1(C(=O)O)CCC1.[NH2-].[NH2-].[Pt+2] 0.8
CCCC(C)NC(=O)c1ccc(Cl)c(Cl)c1 (centres undefined) 1.2
O=C(O)c1ccccc1Nc1ccccc1 1
C[n+]1cccc(C(N)=O)c1 0.9
CC(C)C[C@H](C(=O)O)c1cc(-c2ccc(C(F)(F)F)cc2)cc(-c2ccc(C(F)(F)F)cc2)c1 0.9
O=C(O)CCC(C(=O)O)N1C(=O)c2ccccc2C1=O (centres undefined) 1
CCCN[C@H]1CCc2nc(N)sc2C1 1.1
Oc1ccccc1-c1cc(-c2ccccc2F)[nH]n1 1
